Laboratory results: PubChem BioAssay (Tox21)
Activity calls are given as the source filed them. Entries that show only a call come without a potency. The call rests on the fitted dose curve; in most records, active means well fitted activation curve with a large enough effect in the repeat runs; inconclusive means weak or mixed curves; inactive means flat fitted curve, though single readings scatter.

Target: Androgen receptor (Homo sapiens) (UniProt P10275)
Assay: qHTS assay to identify small molecule agonists of the androgen receptor (AR) signaling pathway using the MDA cell line (AID 743040; further: nearly all actives have a fitted effect of over 20% in size)
Settings: MDA-kb2 AR-luc cells, MMTV luciferase, 16 h; series mostly up to 70.3 µM
Excerpt: National Center for Advancing Translational Sciences [NCATS]
NIH Chemical Genomics Center [NCGC]
U.S. Environmental Protection Agency [EPA]
National Institutes of Environmental Health Sciences [NIEHS]
National Toxicology Program [NTP]
U.S. Food and Drug Administration [FDA]
Androgen receptor (AR), a nuclear hormone receptor, plays a critical role in AR-dependent prostate cancer and other androgen related diseases. Endocrine disrupting chemicals (EDCs) and their interactions with steroid hormone receptors like AR may cause disruption of normal endocrine function as well as interfere with metabolic homeostasis, reproduction, developmental and behavioral functions. To identify the compounds that activate AR signaling, MDA-kb2 AR-luc cell line (from ATCC, deposited by Wilson et al.) was used to screen the Tox21 10K compound library. MDA-kb2 AR-luc cell line is human breast carcinoma cell line that was stably transfected with a luciferase reporter gene under control of the MMTV promoter containing response elements for both androgen receptor (AR) and glucocorticoid receptor (GR).
Tox21 Assay Protocol Summary:
MDA-kb2 AR-luc cells were dispensed at 3,000 cells/5 uL/well of culture medium into white wall/solid-bottom 1536-well plates using a Multidrop Combi (ThermoFisher Scientific, Waltham, MA) dispenser. After the assay plates were incubated at 37C and 0% CO2 for 5 h, 23 nL of compounds dissolved in DMSO, positive controls or DMSO only was transferred to the assay plate by a Pintool station (Kalypsys, San Diego, CA). The plates were incubated at 37C and 0% CO2 for 16 h. Then 4 uL of ONE-Glo reagent (Promega, Madison, WI) was added to each plate using a Bioraptr Flying Reagent Dispenser (FRD) workstation (Beckman Coulter, Indianapolis, IN, USA) and luminescence was quantified on a ViewLux (PerkinElmer, Shelton, CT) plate reader after 30 min incubation at room temperature.
Potency means the concentration at half of the fitted maximal effect.

Chain of Androgen receptor (Homo sapiens) (P10275 whole entry, looked up): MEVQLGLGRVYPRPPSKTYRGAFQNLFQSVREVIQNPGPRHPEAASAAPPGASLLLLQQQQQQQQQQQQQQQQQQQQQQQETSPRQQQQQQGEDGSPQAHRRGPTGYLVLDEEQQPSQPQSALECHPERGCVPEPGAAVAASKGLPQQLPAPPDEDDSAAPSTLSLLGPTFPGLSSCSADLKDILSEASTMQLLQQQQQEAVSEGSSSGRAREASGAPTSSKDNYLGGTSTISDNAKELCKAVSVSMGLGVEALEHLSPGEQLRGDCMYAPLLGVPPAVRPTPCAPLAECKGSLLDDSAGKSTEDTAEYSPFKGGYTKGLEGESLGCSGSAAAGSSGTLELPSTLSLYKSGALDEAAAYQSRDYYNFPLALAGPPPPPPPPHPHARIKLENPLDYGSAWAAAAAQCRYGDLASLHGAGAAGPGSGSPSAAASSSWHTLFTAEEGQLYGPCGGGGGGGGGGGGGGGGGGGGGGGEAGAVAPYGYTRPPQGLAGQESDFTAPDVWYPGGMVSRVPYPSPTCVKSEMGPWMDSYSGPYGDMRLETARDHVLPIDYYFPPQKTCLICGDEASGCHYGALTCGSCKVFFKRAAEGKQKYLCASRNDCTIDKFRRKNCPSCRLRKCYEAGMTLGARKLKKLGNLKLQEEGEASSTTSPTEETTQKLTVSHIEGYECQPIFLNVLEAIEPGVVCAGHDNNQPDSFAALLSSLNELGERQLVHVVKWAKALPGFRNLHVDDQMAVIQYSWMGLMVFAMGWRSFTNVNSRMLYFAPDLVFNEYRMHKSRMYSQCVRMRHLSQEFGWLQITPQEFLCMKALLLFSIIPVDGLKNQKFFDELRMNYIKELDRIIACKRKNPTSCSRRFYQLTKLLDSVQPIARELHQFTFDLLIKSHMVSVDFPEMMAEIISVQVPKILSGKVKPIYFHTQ

Row | SMILES | Potency
1 | c1ccc(Sc2ccccc2)cc1 | inactive
2 | O=C(O)Cc1ccc(OCCNC[C@H](O)c2ccccc2)cc1 | inactive
3 | Cc1c(C(=O)O)cccc1[N+](=O)[O-] | inactive
4 | C[Si](C)(C)Cl | inactive
5 | CN(C)c1ccc(N=NS(=O)(=O)O)cc1 | inactive
6 | CCN1CCN(c2cc(-c3ccc(F)cc3)c3c(n2)CCCCCC3)CC1 | inactive
7 | O=C1NCCN1CCN1CCC(c2cn(-c3ccc(F)cc3)c3ccc(Cl)cc23)CC1 | inactive
8 | CCCCCCCCCCCCN(CCO)CCO | inactive
9 | Cc1oc(-c2ccccc2)nc1CCOc1ccc(C[C@H](Nc2ccccc2C(=O)c2ccccc2)C(=O)O)cc1 | inactive
10 | CCCSS/C(CCO)=C(\C)N(C=O)Cc1cnc(C)nc1N | inactive
11 | C[n+]1c2cc(N)ccc2cc2ccc(N)cc21 (tested in a mixture with another compound) | inactive
12 | N[C@@H](CSSC[C@H](N)C(=O)O)C(=O)O | inactive
13 | CCOC(=O)C1=C(C)NC(C)=C(C(=O)OCC)C1c1ccccc1/C=C/C(=O)OC(C)(C)C | inactive
14 | COC(=O)C1=C(C)NC(C)=C(C(=O)OCCCN2CCC(c3ccccc3)(c3ccccc3)CC2)C1c1cccc([N+](=O)[O-])c1 (stereo not given) | inactive
15 | CCN=c1cc2oc3cc(NCC)c(C)cc3c(-c3ccccc3C(=O)OCC)c-2cc1C | inactive
16 | CCC(C)(C)c1cc(O)c(C(C)(C)CC)cc1O | inactive
17 | Nc1ccc2cc3ccc(N)cc3nc2c1 | inactive
18 | CCCOc1sc(C(=O)N2CCC(c3cc(CN)ccc3F)CC2)c(C)c1Br | inactive
19 | O=C(NO)c1ccccc1 | inactive
20 | O=Cc1ccc(F)cc1 | inactive

Row | SMILES | Potency
21 | CCN(CC)CCOC(=O)C1(C2CCCCC2)CCCCC1 | inactive
22 | CCC(C)c1cc([N+](=O)[O-])cc([N+](=O)[O-])c1OC(=O)OC(C)C (stereo not given) | inactive
23 | N#CSCSc1nc2ccccc2s1 | inactive
24 | C[C@]12CC[C@H]3C(=CCc4cc(O)ccc43)[C@@H]1CCC2=O | 5.45 µM (active)
25 | NC(=O)c1nc(-c2cccc(-c3cc(F)ccc3OCC(F)(F)C(F)(F)F)c2)n[nH]1 | inactive
26 | CCCCCCCCCCOCC(O)CN (stereo not given) | inactive
27 | Cc1cn[nH]c1 | inactive
28 | COc1cc(C(C)C)c2c(c1)S(=O)(=O)N(COc1cc(=O)n3cccc(OCCN4CCCCC4)c3n1)C2=O | inactive
29 | O=C(Oc1ccccc1)c1cccc(C(=O)Oc2ccccc2)c1 | inactive
30 | C=CC(=O)OCCC#N | inactive
31 | O=C(O)c1cccc(Cl)n1 | inactive
32 | O=C1c2c(O)ccc(O)c2C(=O)c2c(NCCNCCO)ccc(NCCNCCO)c21 | inactive
33 | Cc1ccc(N)cc1O | inactive
34 | CC(C)(c1cc(Br)c(OCCO)c(Br)c1)c1cc(Br)c(OCCO)c(Br)c1 | inactive
35 | O=C1OC(OC(=O)c2cccnc2Nc2cccc(C(F)(F)F)c2)c2ccccc21 (stereo not given) | inactive
36 | c1cc(OCC2CO2)cc(OCC2CO2)c1 (stereo not given) | inactive
37 | CCCN(CCc1cccs1)[C@H]1CCc2c(O)cccc2C1 | inactive
38 | CC(NCCC(c1ccccc1)c1ccccc1)c1ccccc1 (stereo not given) | inactive
39 | CCCCCCOc1ccc(O)cc1 | inactive
40 | CCN=C1C=CC(=C(c2ccc(N(CC)CC)cc2)c2ccc(N(CC)CC)cc2)c2ccccc21 | inactive
